The full data set covers some 7,900 targets. This sample favours those with a hit. About 0.6% of all pairs of compound and target were hits. Values without a mark were called inactive.
Experiments:
Assay in all cases: log2 fold change, soluble protein after heating vs DMSO (PISA); higher = thermal stabilisation; K562 cells, 10 uM, 30 min; active = over 0.2 and 3.5 SD of the protein, either way, in both replicates (recomputed)
[1] = compound: COC1=CC=C(C=C1)CN2C=CC3=C2C=C(C=C3)C(=O)NO
Summary of the method: (§1)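 K562 cells at 2×10^6 cells/mL were treated for 30 min with 10 μM compound, and aliquots were heated for 3 min over 48°C-58°C before pooling. Extraction used PBS with 0.5% NP-40 at 4°C, and soluble protein was the supernatant after 21,000xg for 90 min, measured by TMTpro 16plex LC-MS/MS with channel sums equalised. Thermal stability values, relative to control samples and from duplicates, are log2 fold changes.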

filanesib = compound: CON(C)C(=O)N1N=C(c2cc(F)ccc2F)S[C@@]1(CCCN)c1ccccc1 [filanesib]
Summary of the method: as §1

zotarolimus = compound: CO[C@H]1C[C@@H]2CC[C@@H](C)[C@@](O)(O2)C(=O)C(=O)N2CCCC[C@H]2C(=O)O[C@H]([C@H](C)C[C@@H]2CC[C@H](n3cnnn3)[C@H](OC)C2)CC(=O)[C@H](C)/C=C(\C)[C@@H](O)[C@@H](OC)C(=O)[C@H](C)C[C@H](C)/C=C/C=C/C=C/1C [zotarolimus]
Summary of the method: as §1

idasanutlin = compound: COc1cc(C(=O)O)ccc1NC(=O)[C@@H]1N[C@@H](CC(C)(C)C)[C@](C#N)(c2ccc(Cl)cc2F)[C@H]1c1cccc(Cl)c1F [idasanutlin]
Summary of the method: as §1

alisertib = compound: COc1cc(Nc2ncc3c(n2)-c2ccc(Cl)cc2C(c2c(F)cccc2OC)=NC3)ccc1C(=O)O [alisertib]
Summary of the method: as §1

[2] = compound: COc1cc2nc(-c3cc(F)ccc3O)nc(N[C@@H]3CNC[C@H]3C(C)(C)O)c2cc1OC
Summary of the method: as §1

gefitinib = compound: COc1cc2ncnc(Nc3ccc(F)c(Cl)c3)c2cc1OCCCN1CCOCC1 [gefitinib]
Summary of the method: as §1

[3] = compound: COc1cccc2cc(-c3nc([C@H]4CC[C@H](C(=O)O)CC4)n4ncnc(N)c34)[nH]c12
Summary of the method: as §1

lapatinib = compound: CS(=O)(=O)CCNCc1ccc(-c2ccc3ncnc(Nc4ccc(OCc5cccc(F)c5)c(Cl)c4)c3c2)o1 [lapatinib]
Summary of the method: as §1

pictilisib = compound: CS(=O)(=O)N1CCN(Cc2cc3nc(-c4cccc5[nH]ncc45)nc(N4CCOCC4)c3s2)CC1 [pictilisib]
Summary of the method: as §1

[4] = compound: CS(=O)(=O)c1ccc(-c2cnc(N)c(C(=O)Nc3ccccc3)n2)cc1
Summary of the method: as §1

crizotinib = compound: C[C@@H](Oc1cc(-c2cnn(C3CCNCC3)c2)cnc1N)c1c(Cl)ccc(F)c1Cl [crizotinib]
Summary of the method: as §1

[5] = compound: C[C@@H]1COCCN1C2=NC(=NC(=C2)C3(CC3)S(=O)(=O)C)C4=C5C=CNC5=CC=C4
Summary of the method: as §1

[6] = compound: C[C@H](C1=CC=C(C=C1)C(=O)NC2=C3C=CNC3=NC=C2)N
Summary of the method: as §1

duvelisib = compound: C[C@H](Nc1ncnc2nc[nH]c12)c1cc2cccc(Cl)c2c(=O)n1-c1ccccc1 [duvelisib]
Summary of the method: as §1

gandotinib = compound: Cc1cc(Nc2cc(CN3CCOCC3)c3nc(C)c(Cc4ccc(Cl)cc4F)n3n2)n[nH]1 [gandotinib]
Summary of the method: as §1

tozasertib = compound: Cc1cc(Nc2cc(N3CCN(C)CC3)nc(Sc3ccc(NC(=O)C4CC4)cc3)n2)n[nH]1 [tozasertib]
Summary of the method: as §1

[7] = compound: Cc1cc(SCc2sc(-c3ccc(C(F)(F)F)cc3)nc2C)ccc1OCC(=O)O
Summary of the method: as §1

doramapimod = compound: Cc1ccc(-n2nc(C(C)(C)C)cc2NC(=O)Nc2ccc(OCCN3CCOCC3)c3ccccc23)cc1 [doramapimod]
Summary of the method: as §1

ispinesib = compound: Cc1ccc(C(=O)N(CCCN)[C@@H](c2nc3cc(Cl)ccc3c(=O)n2Cc2ccccc2)C(C)C)cc1 [ispinesib]
Summary of the method: as §1

Chain of UniProt P06865 (P06865 whole entry, looked up): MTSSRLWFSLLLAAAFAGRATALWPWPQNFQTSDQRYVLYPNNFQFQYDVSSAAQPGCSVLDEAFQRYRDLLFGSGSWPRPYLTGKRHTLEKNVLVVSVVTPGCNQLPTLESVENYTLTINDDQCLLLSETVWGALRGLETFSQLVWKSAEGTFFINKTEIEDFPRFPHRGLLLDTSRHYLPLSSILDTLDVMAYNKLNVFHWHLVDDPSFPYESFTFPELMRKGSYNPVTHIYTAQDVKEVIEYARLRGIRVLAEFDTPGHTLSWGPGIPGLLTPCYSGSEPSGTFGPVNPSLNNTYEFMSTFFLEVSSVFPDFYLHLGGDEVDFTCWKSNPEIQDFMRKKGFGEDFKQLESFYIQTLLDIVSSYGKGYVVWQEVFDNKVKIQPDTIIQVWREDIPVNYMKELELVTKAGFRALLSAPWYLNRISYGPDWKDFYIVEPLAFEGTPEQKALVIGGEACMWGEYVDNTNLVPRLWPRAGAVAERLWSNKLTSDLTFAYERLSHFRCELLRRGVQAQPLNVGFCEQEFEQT
Chain of UniProt Q96JB3 (Q96JB3 whole entry, looked up): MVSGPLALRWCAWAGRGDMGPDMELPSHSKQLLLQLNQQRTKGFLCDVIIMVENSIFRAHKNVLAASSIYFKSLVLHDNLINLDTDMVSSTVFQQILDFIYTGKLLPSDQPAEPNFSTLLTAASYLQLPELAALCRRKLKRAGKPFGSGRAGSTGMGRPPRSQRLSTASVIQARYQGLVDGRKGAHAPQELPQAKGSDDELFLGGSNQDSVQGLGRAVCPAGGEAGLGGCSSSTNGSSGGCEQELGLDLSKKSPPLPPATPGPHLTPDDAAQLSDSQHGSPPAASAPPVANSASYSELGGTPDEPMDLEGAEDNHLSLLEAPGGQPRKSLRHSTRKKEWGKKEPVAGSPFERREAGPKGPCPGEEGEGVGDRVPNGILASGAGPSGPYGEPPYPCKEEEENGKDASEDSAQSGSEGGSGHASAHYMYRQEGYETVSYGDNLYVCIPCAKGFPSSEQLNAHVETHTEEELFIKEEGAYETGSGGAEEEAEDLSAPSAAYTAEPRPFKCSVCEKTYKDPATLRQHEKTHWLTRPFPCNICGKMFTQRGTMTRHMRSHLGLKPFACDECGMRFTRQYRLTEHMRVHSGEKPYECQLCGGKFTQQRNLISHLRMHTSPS
Chain of UniProt P48507 (P48507 whole entry, looked up): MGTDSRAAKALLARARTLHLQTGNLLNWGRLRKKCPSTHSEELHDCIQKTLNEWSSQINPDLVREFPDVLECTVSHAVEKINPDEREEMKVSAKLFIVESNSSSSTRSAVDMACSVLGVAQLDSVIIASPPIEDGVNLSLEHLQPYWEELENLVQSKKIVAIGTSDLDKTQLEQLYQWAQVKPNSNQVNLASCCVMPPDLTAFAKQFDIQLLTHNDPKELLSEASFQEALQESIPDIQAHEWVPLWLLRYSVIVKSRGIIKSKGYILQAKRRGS
Chain of UniProt Q02790 (Q02790 whole entry, looked up): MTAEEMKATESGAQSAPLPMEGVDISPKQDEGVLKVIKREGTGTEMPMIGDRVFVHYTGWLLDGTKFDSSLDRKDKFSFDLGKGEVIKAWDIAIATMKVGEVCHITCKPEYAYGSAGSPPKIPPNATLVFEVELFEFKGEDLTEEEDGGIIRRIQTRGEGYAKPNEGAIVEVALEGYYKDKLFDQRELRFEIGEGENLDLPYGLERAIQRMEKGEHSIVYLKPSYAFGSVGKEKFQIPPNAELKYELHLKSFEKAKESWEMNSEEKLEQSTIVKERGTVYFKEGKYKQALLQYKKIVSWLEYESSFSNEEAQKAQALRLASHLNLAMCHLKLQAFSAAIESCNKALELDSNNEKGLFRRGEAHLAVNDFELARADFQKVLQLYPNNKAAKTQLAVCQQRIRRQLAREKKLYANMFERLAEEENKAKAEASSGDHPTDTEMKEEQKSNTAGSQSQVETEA
Chain of UniProt P52655 (P52655 whole entry, looked up): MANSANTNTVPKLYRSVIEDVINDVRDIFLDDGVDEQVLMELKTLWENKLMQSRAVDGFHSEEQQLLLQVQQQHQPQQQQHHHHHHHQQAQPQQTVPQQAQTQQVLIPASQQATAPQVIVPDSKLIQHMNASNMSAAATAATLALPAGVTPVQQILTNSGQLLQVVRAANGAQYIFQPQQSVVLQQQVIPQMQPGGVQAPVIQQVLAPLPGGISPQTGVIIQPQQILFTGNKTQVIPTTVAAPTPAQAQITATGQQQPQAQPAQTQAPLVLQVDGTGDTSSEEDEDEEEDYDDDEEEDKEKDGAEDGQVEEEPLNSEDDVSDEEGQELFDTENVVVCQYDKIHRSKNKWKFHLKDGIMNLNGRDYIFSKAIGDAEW
Chain of UniProt P04066 (P04066 whole entry, looked up): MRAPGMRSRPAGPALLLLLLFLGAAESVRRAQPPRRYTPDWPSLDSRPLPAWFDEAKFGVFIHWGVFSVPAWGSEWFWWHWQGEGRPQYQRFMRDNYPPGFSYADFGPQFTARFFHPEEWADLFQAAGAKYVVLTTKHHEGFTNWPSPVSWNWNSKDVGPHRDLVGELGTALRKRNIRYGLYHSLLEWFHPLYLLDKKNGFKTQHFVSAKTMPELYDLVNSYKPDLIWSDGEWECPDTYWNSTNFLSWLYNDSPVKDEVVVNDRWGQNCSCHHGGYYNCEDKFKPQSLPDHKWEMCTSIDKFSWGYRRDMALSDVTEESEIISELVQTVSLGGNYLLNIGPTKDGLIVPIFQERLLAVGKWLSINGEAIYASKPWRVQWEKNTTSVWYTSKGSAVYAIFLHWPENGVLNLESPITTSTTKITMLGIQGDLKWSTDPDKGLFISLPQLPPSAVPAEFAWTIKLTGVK
Chain of UniProt P00367 (P00367 whole entry, looked up): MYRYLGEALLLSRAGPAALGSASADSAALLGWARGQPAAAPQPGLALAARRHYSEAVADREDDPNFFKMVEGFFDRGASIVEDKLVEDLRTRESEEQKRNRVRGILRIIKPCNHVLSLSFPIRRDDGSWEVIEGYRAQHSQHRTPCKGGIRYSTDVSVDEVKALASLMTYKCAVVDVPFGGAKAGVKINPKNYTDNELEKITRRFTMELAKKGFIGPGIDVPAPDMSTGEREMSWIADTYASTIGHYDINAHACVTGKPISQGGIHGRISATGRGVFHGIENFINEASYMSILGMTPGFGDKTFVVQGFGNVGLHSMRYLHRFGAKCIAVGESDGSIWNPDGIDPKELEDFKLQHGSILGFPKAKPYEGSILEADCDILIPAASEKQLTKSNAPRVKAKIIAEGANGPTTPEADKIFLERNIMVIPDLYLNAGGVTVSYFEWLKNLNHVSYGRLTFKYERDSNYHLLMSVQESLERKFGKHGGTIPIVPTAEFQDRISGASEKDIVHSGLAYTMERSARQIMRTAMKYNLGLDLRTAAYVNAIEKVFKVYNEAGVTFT
Chain of UniProt Q9BXW9 (Q9BXW9 whole entry, looked up): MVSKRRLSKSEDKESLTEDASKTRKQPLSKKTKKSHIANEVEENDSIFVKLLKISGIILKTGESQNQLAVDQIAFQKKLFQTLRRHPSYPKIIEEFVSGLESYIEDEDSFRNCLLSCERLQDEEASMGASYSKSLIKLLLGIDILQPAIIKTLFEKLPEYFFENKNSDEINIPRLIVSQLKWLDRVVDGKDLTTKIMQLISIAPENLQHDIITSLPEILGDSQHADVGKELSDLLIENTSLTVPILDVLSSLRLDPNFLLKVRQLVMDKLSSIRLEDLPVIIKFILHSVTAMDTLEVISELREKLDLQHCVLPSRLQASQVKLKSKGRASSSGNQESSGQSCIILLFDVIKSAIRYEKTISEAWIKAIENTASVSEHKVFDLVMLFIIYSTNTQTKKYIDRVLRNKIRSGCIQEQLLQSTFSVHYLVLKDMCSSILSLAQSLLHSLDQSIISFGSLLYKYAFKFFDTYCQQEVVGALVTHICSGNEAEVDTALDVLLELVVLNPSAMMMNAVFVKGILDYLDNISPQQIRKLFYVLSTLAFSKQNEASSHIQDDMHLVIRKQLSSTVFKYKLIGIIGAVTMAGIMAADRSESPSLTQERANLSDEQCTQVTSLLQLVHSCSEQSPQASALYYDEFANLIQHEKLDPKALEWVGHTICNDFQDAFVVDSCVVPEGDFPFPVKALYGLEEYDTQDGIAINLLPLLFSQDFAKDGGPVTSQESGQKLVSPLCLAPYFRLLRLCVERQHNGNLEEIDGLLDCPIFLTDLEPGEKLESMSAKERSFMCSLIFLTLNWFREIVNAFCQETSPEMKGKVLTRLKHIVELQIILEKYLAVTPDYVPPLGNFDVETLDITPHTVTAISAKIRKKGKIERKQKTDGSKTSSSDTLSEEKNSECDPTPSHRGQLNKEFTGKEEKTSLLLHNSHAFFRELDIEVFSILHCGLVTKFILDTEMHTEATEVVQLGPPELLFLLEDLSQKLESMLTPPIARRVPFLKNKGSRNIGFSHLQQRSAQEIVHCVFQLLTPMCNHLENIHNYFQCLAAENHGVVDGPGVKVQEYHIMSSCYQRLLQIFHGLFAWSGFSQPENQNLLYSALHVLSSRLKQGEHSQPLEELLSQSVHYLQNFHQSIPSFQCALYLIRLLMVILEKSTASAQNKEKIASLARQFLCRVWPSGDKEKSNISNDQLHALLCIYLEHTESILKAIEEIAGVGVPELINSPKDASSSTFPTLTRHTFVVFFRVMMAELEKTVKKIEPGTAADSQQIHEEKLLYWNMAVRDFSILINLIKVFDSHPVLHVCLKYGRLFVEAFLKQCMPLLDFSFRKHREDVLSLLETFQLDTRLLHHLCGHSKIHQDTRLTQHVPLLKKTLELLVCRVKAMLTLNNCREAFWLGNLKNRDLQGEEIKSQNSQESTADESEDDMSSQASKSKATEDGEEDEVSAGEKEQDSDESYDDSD
Chain of UniProt Q9BUP3 (Q9BUP3 whole entry, looked up): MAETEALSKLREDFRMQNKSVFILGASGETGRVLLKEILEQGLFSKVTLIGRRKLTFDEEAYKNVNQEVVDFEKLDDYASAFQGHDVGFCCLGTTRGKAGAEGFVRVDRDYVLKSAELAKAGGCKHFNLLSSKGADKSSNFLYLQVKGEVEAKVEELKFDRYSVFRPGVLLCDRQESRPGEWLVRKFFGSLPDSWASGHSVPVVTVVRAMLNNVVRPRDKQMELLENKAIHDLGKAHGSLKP

Target | log2 fold change [1] | log2 fold change (filanesib) | log2 fold change (zotarolimus) | log2 fold change (idasanutlin) | log2 fold change (alisertib) | log2 fold change [2] | log2 fold change (gefitinib) | log2 fold change [3] | log2 fold change (lapatinib) | log2 fold change (pictilisib) | log2 fold change [4] | log2 fold change (crizotinib) | log2 fold change [5] | log2 fold change [6] | log2 fold change (duvelisib) | log2 fold change (gandotinib) | log2 fold change (tozasertib) | log2 fold change [7] | log2 fold change (doramapimod) | log2 fold change (ispinesib)
GHDC (UniProt Q8N2G8) | -0.026 | -0.127 | 0.021 | 0.061 | -0.057 | -0.13 | 0.037 | 0.087 | 0.042 | 0.042 | 0.041 | -0.02 | 0.021 | -0.074 | 0.043 | 0.002 | -0.01 | -0.039 | -0.041 | -0.132
HIC2 (UniProt Q96JB3) | -0.067 | 0.226 | -0.012 | 0.238 | -0.057 | -0.386 | -0.073 | -0.066 | 0.207 | -0.052 | -0.037 | 0.067 | -0.079 | 0.043 | -0.103 | 0.088 | 0.121 | 0.011 | 0.121 | -0.061
GTF2A1 (UniProt P52655) | -0.102 | 0.031 | 0 | 0.012 | -0.126 | -0.069 | 0.111 | 0.043 | 0.006 | 0.012 | 0.061 | 0.074 | 0.061 | -0.065 | 0.082 | 0.07 | -0.027 | -0.066 | -0.107 | 0.24
HTATIP2 isoform 3 (UniProt Q9BUP3) | -0.003 | -0.091 | 0.364 (active) | -0.031 | -0.029 | -0.131 | 0.066 | 0.054 | -0.015 | 0.137 | 0.014 | -0.106 | 0.023 | -0.145 | 0.294 (active) | 0.003 | 0.013 | 0.027 | 0.003 | -0.111
GLB1 (UniProt P16278) | 0.002 | -0.033 | 0.009 | -0.015 | -0.078 | -0.015 | 0.031 | 0.045 | 0.024 | 0.006 | 0.024 | -0.221 (active) | -0.074 | 0.007 | -0.022 | 0 | 0.036 | -0.004 | 0.013 | -0.255 (active)
HEXA (UniProt P06865) | 0.028 | -0.066 | -0.015 | -0.012 | -0.095 | 0.01 | -0.005 | 0.035 | 0 | 0.03 | 0.016 | -0.785 (active) | 0.02 | -0.015 | 0.049 | 0.015 | 0.002 | -0.02 | -0.016 | -0.124
GAPVD1 isoform 6 (UniProt Q14C86) | 0.003 | 0.033 | 0.055 | -0.021 | 0.047 | -0.048 | -0.013 | -0.068 | 0.041 | -0.025 | -0.012 | -0.145 | 0.017 | 0.075 | -0.058 | -0.081 | 0.061 | 0.147 | 0.038 | -0.133
GLUD1 (UniProt P00367) | -0.012 | -0.118 | -0.007 | -0.047 | -0.039 | -0.001 | 0.076 | 0.057 | 0.178 | 0.367 (active) | 0.16 | -0.016 | 0.058 | 0.005 | 0.006 | 0.141 | -0.071 | -0.057 | 0.048 | -0.048
GTF3C4 (UniProt Q9UKN8) | -0.038 | 0.034 | 0.019 | -0.003 | -0.032 | 0.007 | 0.058 | -0.011 | 0.029 | 0.028 | -0.011 | 0.078 | 0.04 | -0.015 | 0.035 | -0.05 | 0.059 | -0.063 | -0.019 | 0.06
FKBP4 (UniProt Q02790) | 0.015 | -0.066 | 0.077 | -0.048 | -0.018 | 0.031 | 0.008 | 0.009 | -0.062 | 0.027 | 0.013 | -0.008 | 0.042 | -0.068 | 0.019 | -0.105 | -0.005 | 0.077 | -0.052 | -0.017
GCLM (UniProt P48507) | 0.066 | -0.004 | 0.071 | -0.124 | -0.003 | 0.026 | 0.06 | -0.057 | 0.011 | 0.046 | 0.058 | -0.003 | 0.042 | -0.019 | -0.007 | -0.15 | 0.108 | 0.06 | -0.072 | 0.076
GOPC (UniProt Q9HD26) | -0.059 | 0.259 | 0.329 | 0.007 | -0.026 | 0.668 (active) | 0.137 | -0.146 | 0.15 | 0.08 | 0.218 | 0.293 | -0.043 | 0.294 | -0.003 | 0.101 | 0.144 | 0.091 | 0.061 | 0.038
HEXB (UniProt P07686) | 0.012 | -0.092 | -0.042 | 0.018 | -0.058 | 0.017 | 0.005 | 0.044 | -0.001 | 0.021 | -0.009 | -0.377 (active) | 0.058 | -0.021 | 0.008 | -0.013 | 0.012 | -0.031 | -0.007 | -0.128
FANCD2 isoform 1 (UniProt Q9BXW9) | 0.054 | -0.078 | -0.007 | -0.062 | -0.037 | 0.053 | -0.033 | 0.031 | -0.025 | 0.123 | -0.056 | -0.052 | 0.127 | -0.014 | -0.014 | -0.135 | 0.003 | 0.034 | 0.004 | -0.096
FUCA1 (UniProt P04066) | -0.014 | -0.057 | -0.025 | -0.044 | -0.004 | -0.113 | 0.003 | 0.1 | 0.047 | 0 | 0.019 | -0.079 | 0.031 | -0.049 | 0.007 | 0 | -0.007 | -0.044 | 0.021 | -0.007
IDH3A (UniProt P50213) | 0 | -0.067 | 0.007 | -0.074 | -0.063 | -0.009 | 0.039 | 0.022 | 0.017 | -0.021 | 0.023 | 0.006 | 0.07 | -0.046 | 0.063 | -0.037 | -0.029 | 0.022 | -0.024 | 0.013

— the supplement of paper PMC10849652
